GCN5L2 inh: GCN5L2 (KAT2A) acetyltransferase inhibition; Q92830; GCN5L2 HAT assay, ThioGlo1 CoA-SH fluorescence; Potency, µM (doses to about 58.9 µM), usual class: inhibitors; actives 0.21% (n = 390,000); AID 504327
Target sequence (Q92830 whole entry, looked up): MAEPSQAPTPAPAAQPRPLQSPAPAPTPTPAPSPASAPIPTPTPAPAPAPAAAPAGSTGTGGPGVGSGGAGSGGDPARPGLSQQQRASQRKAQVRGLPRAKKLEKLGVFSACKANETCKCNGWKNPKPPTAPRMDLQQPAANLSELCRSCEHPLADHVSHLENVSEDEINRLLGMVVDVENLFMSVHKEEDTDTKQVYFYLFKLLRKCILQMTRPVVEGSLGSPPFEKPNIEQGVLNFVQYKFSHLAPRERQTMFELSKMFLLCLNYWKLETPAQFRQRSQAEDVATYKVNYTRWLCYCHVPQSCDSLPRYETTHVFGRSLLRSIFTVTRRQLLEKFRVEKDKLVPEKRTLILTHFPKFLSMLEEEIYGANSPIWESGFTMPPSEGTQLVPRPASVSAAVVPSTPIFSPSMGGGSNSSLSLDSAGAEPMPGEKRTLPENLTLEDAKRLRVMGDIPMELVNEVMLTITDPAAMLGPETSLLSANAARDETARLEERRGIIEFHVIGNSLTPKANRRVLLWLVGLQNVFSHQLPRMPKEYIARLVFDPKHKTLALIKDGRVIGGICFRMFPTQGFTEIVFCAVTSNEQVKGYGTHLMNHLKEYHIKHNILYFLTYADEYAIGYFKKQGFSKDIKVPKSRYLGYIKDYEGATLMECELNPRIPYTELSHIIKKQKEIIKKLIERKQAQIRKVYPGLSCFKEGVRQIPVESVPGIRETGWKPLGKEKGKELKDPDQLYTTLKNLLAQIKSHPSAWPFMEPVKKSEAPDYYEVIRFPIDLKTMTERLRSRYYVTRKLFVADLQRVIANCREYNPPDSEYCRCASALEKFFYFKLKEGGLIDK
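GCN5L2 (20nM final) in 50mM HEPES, 0.1mM EDTA pH 7.5, 0.01% Tween-20 was preincubated 15 min at room temperature with compound, then given ThioGlo1 (50uM), H3(1-25) peptide (75uM) and acetyl-CoA (70uM); CoA-thiol fluorescence (Ex340/Em540) was read at 0 and 20 min.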
BAZ2B block: BAZ2B (human) inhibition; AlphaScreen BAZ2B-H3K14Ac peptide displacement; Potency, µM (highest dose often 114 µM), actives largely listed as inhibitors; actives 4.4% (n = 360,000); note: nearly all actives have a fitted effect of over 60% in size
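BAZ2B 50 nM plus b-H3(5-23)K14Ac 50 nM, PBS pH 7.4/0.01% Tween-20, 30 min RT; compound added (max 110 uM), 30 min RT; streptavidin donor/Ni-chelate acceptor beads 10 ug/mL final, 20 min dark; AlphaScreen read.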
JMJD2A Tudor inh: JMJD2A Tudor domain (human) inhibition. AlphaScreen JMJD2A-Tudor / H3K4me3 peptide binding. actives 4.4% (n = 390,000). Potency, µM (highest dose often 114 µM), most hits filed as inhibitors. O75164; note: nearly all actives have a fitted effect of over 50% in size
HP1b chromo inh: blocks HP1-beta chromodomain binding to methylated histone tails; P83916; AlphaScreen HP1-beta / biotin-H3K9me3 peptide binding; Potency, µM (series often up to 114 µM), hits mostly inhibitors; actives 0.56% (n = 390,000); AID 540317; note: nearly all actives have a fitted effect of over 70% in size
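AlphaScreen: HP1-beta (50 nM) preformed 30 min with biotin-H3(1-18)K9me3 peptide (50 nM) in PBS pH 7.4, 0.01% Tween-20. Compound added for 30 min at RT, then streptavidin donor/nickel chelate acceptor beads (10 ug/mL) for 30 min.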
PLK1 PBD block: blocks phosphopeptide binding to human PLK1 polo-box domain; P53350; Plk1 PBD binding of FITC phosphopeptide, fluorescence polarization; Potency, µM, usual class: inhibitors; actives 2.8% (n = 360,000); AID 720504; note: series mostly up to about 57 µM; nearly all actives have a fitted effect of over 65% in size
PI5P4Ka inh: inhibitors of human PI5P4K alpha | P48426 | PI5P4Kalpha enzyme, ADP-Glo luminescence, 60 min; active compounds read low | max response, % | actives 1.2% (n = 330,000) | AID 652105; active = max response of -50% or lower; inconclusive = between -30% and -50%; inactive = -30% or higher; note: value at the top dose of about 77 µM
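ADP-Glo luminescence end-point after a 60 min room-temperature kinase reaction. PI5P4Kalpha and substrate in HEPES pH 7.4 buffer with EGTA, 0.1% CHAPS and 5% DMSO; ATP at 5 microM final.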
Hits are given with their value; – = inactive; ? = inconclusive; · = no result shown; [ ] = remark or other dose. Sampled rows, rich in hits. Any-hit rate of the full collection: about 7%. Unless noted, calls come from the whole dose curve; as a rule, active = well fitted curve in the direction sought with a large enough effect; inconclusive = small, poorly fitted or top-dose-only effect, or another doubt; inactive = no such curve, though single readings can be large; an effect the other way counts as inactive or inconclusive.

SMILES	GCN5L2 inh	BAZ2B block	JMJD2A Tudor inh	HP1b chromo inh	PLK1 PBD block	PI5P4Ka inh
C[C@@H](NCCCc1cccc(C(F)(F)F)c1)c1cccc2ccccc12	–	·	·	·	·	·
COC(=O)c1ccc(Cc2ccc(C(=O)OC)o2)o1	–	–	–	–	–	·
CCC1(c2ccc(F)cc2)NC(=O)N(CC(=O)Nc2ccccc2Cl)C1=O (stereo not drawn)	–	–	–	–	–	–
CC(=O)N(c1ccc(Cl)cc1)C1SC(=O)N(c2ccc(C)cc2)C1=O (stereo not drawn)	·	·	–	–	·	·
COC(=O)c1ccc(Cn2c(C)cc(C)[n+]2C)o1	–	?	39.8µM	–	–	–
CCN(CC(=O)Nc1ccc(NC(C)=O)cc1)C(=O)/C=C/c1c(C)nn(-c2ccc(F)cc2)c1C	–	–	–	–	–	–
COc1ccc(Nc2nc(C(=O)N(CCO)Cc3ccccc3)cs2)cc1	–	50µM	–	–	–	–
O=C(O)c1ccccc1C(=O)Nc1ccc(-n2nccc2C(F)(F)F)cc1	–	–	–	–	–	–
Cc1cccc(-c2nc3c4ccccc4nc(NCc4ccccc4Cl)n3n2)c1	–	?	–	–	·	·
Cc1nc2nc(CNC(=O)c3cccc(F)c3)nn2c(C)c1CCC(=O)Nc1cccc(Cl)c1	–	–	–	–	·	·
CCOCCCn1c(=S)[nH]c2cc(C(=O)NCCOC)ccc2c1=O	–	?	39.8µM	–	–	·
S=C(Nc1ccc2cn[nH]c2c1)Nc1ccc(Cl)cc1Cl	–	?	?	–	15µM	?
Cc1nc(Nc2cccc(Cl)c2)c2oc3ccccc3c2n1	–	–	–	–	–	–
Cc1ccc(CNS(=O)(=O)c2cc(F)ccc2CN2C(=O)c3cccnc3C2=O)o1	–	50µM	–	–	–	–
CCOC(=O)N1C(=O)[C@](CC)(c2ccccc2)N1C(=O)OCC	–	–	–	–	17µM	–
CCOC(=O)c1c(C)[nH]c(C2=NNC(=Nc3ccc(OCC)cc3)SC2)c1C	–	50µM	56µM	?	–	–
O=C(O)Cc1ccc(C(=O)CSc2ccccc2)s1	–	50µM	56µM	–	12µM	-59
CCOc1ccc(N2CC(C(=O)NC3CCCCCC3)CC2=O)cc1 (stereo not drawn)	–	–	–	–	–	–
COCCn1c(=S)[nH]c2cc(C(=O)NC(C)C)ccc2c1=O	–	?	?	–	–	–
O=[N+]([O-])c1ccc2c(c1N1CCCCC1)=NC1(CCCCC1)[N+]=2[O-]	–	35µM	?	40µM	21µM	-53
O=C(CCCOc1ccc(Br)cc1)Nc1nnc(C2CC2)s1	–	–	–	–	–	–
CCc1ccc(NC(=O)CN(c2ccc(Cl)cc2)S(=O)(=O)c2ccsc2C(=O)OC)cc1	–	?	–	–	·	·
COc1ccc(CN2C(=O)c3cccnc3C2=O)cc1S(=O)(=O)N1CCCC(C)C1 (stereo not drawn)	–	56µM	–	–	–	–
C#CCOCCOCCOCCNc1nc(N2CCN(C(=O)[C@H](CO)n3cc([C@@H](N)C(C)C)nn3)CC2)nc(N2CCN(C(=O)[C@H](CCCCN)n3cc([C@@H](N)[C@H](C)CC)nn3)CC2)n1	–	·	–	–	–	–
Cc1cccc(N(C(=O)c2snc(C(N)=O)c2N)C(C(=O)NCC2CCCO2)c2cccs2)c1 (stereo not drawn)	–	–	–	–	–	–
SMILES	GCN5L2 inh	BAZ2B block	JMJD2A Tudor inh	HP1b chromo inh	PLK1 PBD block	PI5P4Ka inh
CCCOc1ccc(Cl)cc1/C=C1/C(=O)ON=C1C	–	–	7.94µM	–	2.38µM	–
COc1ccc(CN2CCCN(C)CC2)c(OC)c1C	–	?	8.9µM	?	–	–
O=C(NC(NC(=S)Nc1ccccc1C(=O)O)C(Cl)(Cl)Cl)c1cccc([N+](=O)[O-])c1 (stereo not drawn)	?	–	79µM	–	24µM	–
COc1ccc(N(C)C(=O)Nc2ccc3nsnc3c2)cc1	–	–	–	–	–	–
Cc1ccccc1NC(=O)CSc1nnc(-c2ccco2)c(-c2ccco2)n1	?	25µM	50µM	16µM	27µM	-66
CC1CCCC(C)N1CCCNC(=O)C(=O)Nc1ccc2nc3n(c(=O)c2c1)CCCCC3 (stereo not drawn)	–	–	?	–	27µM	–
Cc1ccc(C)c(OCC(O)CN2CCC(C)CC2)c1C (stereo not drawn)	–	50µM	–[11.4 µM]	–	–	–
COC(=O)Cc1[nH]nc2c1C(c1cc(OC)c(OC)c(OC)c1)C(C#N)=C(N)O2 (stereo not drawn)	–	–	–	–	?	–
CCCCCC(=O)N1C[C@@H](O)[C@H](n2cc(COC(=O)c3ccccc3)nn2)C[C@@H]1c1ccc(Cl)cc1	·	·	·	·	–	–
COc1cccc(C(=O)Nc2ccccc2C(=O)OCc2cc(=O)n3nc(C)sc3n2)c1	–	–	–	–	·	·
Cc1ccc(O)c(NC(=O)c2ccc(Br)c(S(=O)(=O)N3CCCCC3)c2)c1	–	18µM	?	–	·	·
Cc1ccc2c(c1)c(CC(NC(=O)c1ccccc1Oc1ccccc1)C(=O)O)cn2C(=O)OCc1ccccc1 (stereo not drawn)	10µM	·	·	·	·	·
COc1cc(/C=N/n2c(-c3cc(C)[nH]n3)n[nH]c2=S)cc(OC)c1O	–	?	3.5µM	?	–	–
COc1cc(/C=C2\C(=O)N(c3ccc(NC(C)=O)cc3)N=C2c2ccccc2)ccc1O	–	35µM	40µM	?	24µM	–
Cc1cc(C)c2sc(N(CCCN(C)C)C(=O)c3ccc(Br)s3)nc2c1	–	50µM	?	–	–	–
COc1ccc(-c2cc(C(F)(F)F)c3c(=O)n(-c4ccccc4)[nH]c3n2)cc1	–	?	56µM	–	–	–
COc1ccc(CC(=O)NCC2CCCN(Cc3ccc(F)c(OC)c3)C2)cc1 (stereo not drawn)	–	–	–	–	–	–
CO[C@H]1C=CO[C@@]2(C)Oc3c(C)c(O)c4c(O)c(c5c(nc6cc(C)ccn65)c4c3C2=O)NC(=O)C(C)=CC=C[C@H](C)[C@H](O)[C@@H](C)[C@@H](O)[C@@H](C)[C@H](OC(C)=O)[C@@H]1C	–	?	·	·	·	·
Cc1ccc(NC(=O)Cn2nc(Cc3ccncc3)c3ccccc3c2=O)c(Cl)c1	–	71µM	?	–	·	·
Cn1c(SCC(=O)c2ccc3c(c2)OCO3)nnc1C1COc2ccccc2O1 (stereo not drawn)	–	–	50µM	–	?	–
Cc1ccc(NC(=O)C(c2ccc(Cl)cc2)N2CCCCC2)cc1 (stereo not drawn)	2.2µM	–	–	–	–	–
CC1Sc2ccc(S(=O)(=O)CCC(=O)N(C)Cc3ccco3)cc2NC1=O (stereo not drawn)	–	–	–	–	?	–
O=C1C=Cc2cccc3ccc(O)c1c23	·	·	–	–	–	–
Cc1ccc(/C=C/C(=O)OCC(=O)c2ccc3c(c2)NC(=O)CO3)o1	–	·	–	–	–	–
